Several values for one entry are separate records, joined by “and”; a condition that tells them apart may be missing. Identical values can stand only once. About 2,000 (36%) of roughly 5,500 compounds were called active. Inconclusive results (about 18%) are left out. No stated cut-off is given here; in the data, active means normalized growth mostly below about 0.91 (no sharp cut-off); inconclusive means no clear call, values can overlap the other calls; inactive means mostly above about 0.92. This is one part of the list.
Test: chemical genetic growth profiling, strain panel (AID 1159580);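 further: tested at 20 µM; growth read once vehicle control cultures reached saturation at 30 °C; 1 = growth at the plate median or of vehicle wells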
Details: S. cerevisiae deletion strains, growth OD

Measured: normalized growth

COC1C(O)C(O)C(O)[C@@H](O)C1O (some centres undefined)
inactive: locus YAL013W, strain DEP1, stronger effect = lower value 1.01 | locus YAL021C, strain ccr4, stronger effect = lower value 0.967 | locus YAL026C, strain drs2, stronger effect = lower value 0.978 | locus YAL030W, strain snc1, stronger effect = lower value 0.976 | locus YBL061C, strain skt5, stronger effect = lower value 0.971 | locus YBR009C, strain hhf1, stronger effect = lower value 0.98 | locus YBR021W, strain FUR4, stronger effect = lower value 1.03 | locus YBR023C, strain chs3, stronger effect = lower value 0.966 | locus YBR171W, strain sec66, stronger effect = lower value 0.978 | locus YBR229C, strain ROT2, stronger effect = lower value 1.01 | locus YBR231C, strain swc5, stronger effect = lower value 0.978 | locus YBR279W, strain paf1, stronger effect = lower value 0.982 | locus YCL011C, strain gbp2, stronger effect = lower value 0.976 | locus YCL016C, strain dcc1, stronger effect = lower value 0.968 | locus YCL029C, strain bik1, stronger effect = lower value 1.02 | locus YCL061C, strain MRC1, stronger effect = lower value 0.97 | locus YCL069W, strain vba3, stronger effect = lower value 0.98 | locus YCR088W, strain abp1, stronger effect = lower value 0.976 | locus YDL005C, strain med2, stronger effect = lower value 0.949 | locus YDL035C, strain GPR1, stronger effect = lower value 1.02 | locus YDL074C, strain BRE1, stronger effect = lower value 1.06 | locus YDL101C, strain DUN1, stronger effect = lower value 1.01 | locus YDL134C, strain PPH21, stronger effect = lower value 1 | locus YDL185W, strain tfp1, stronger effect = lower value 1.01 | locus YDL192W, strain arf1, stronger effect = lower value 1.03 | locus YDR001C, strain nth1, stronger effect = lower value 0.964 | locus YDR069C, strain doa4, stronger effect = lower value 0.981 | locus YDR101C, strain arx1, stronger effect = lower value 1.04 | locus YDR137W, strain rgp1, stronger effect = lower value 0.98 | locus YDR150W, strain NUM1, stronger effect = lower value 1.01 | locus YDR159W, strain sac3, stronger effect = lower value 1.06 | locus YDR162C, strain NBP2, stronger effect = lower value 1.01 | locus YDR195W, strain ref2 1.01 | locus YDR297W, strain sur2, stronger effect = lower value 0.977 | locus YDR318W, strain mcm21, stronger effect = lower value 1.02 | locus YDR334W, strain swr1, stronger effect = lower value 0.966 | locus YDR335W, strain msn5, stronger effect = lower value 0.972 | locus YDR388W, stronger effect = lower value 1.02 | locus YDR392W, strain spt3, stronger effect = lower value 0.909 | locus YDR502C, strain sam2, stronger effect = lower value 1.05 | locus YEL003W, strain gim4, stronger effect = lower value 0.974 | locus YEL037C, strain rad23, stronger effect = lower value 0.968 | locus YEL061C, strain CIN8 (second series), stronger effect = lower value 0.971 | locus YEL061C, strain CIN8, stronger effect = lower value 1.01 | locus YER015W, strain faa2, stronger effect = lower value 0.984 | locus YER016W, strain bim1, stronger effect = lower value 0.977 | locus YER110C, stronger effect = lower value 1.02 | locus YER111C, strain swi4, stronger effect = lower value 0.961 | locus YER155C, strain BEM2 (second series), stronger effect = lower value 0.971 | locus YER155C, strain BEM2, stronger effect = lower value 1.01 | locus YER167W, strain BCK2, stronger effect = lower value 1.01 | locus YFR010W, strain ubp6, stronger effect = lower value 0.951 | locus YGL078C, strain dbp3, stronger effect = lower value 1.02 | locus YGL086W, strain mad1, stronger effect = lower value 1.05 | locus YGL167C, strain pmr1, stronger effect = lower value 0.977 | locus YGL173C, strain kem1, stronger effect = lower value 0.964 | locus YGL227W, strain vid30, stronger effect = lower value 0.973 | locus YGL240W, strain doc1, stronger effect = lower value 1 | locus YGL248W, strain PDE1, stronger effect = lower value 1.01 | locus YGL253W, strain hxk2, stronger effect = lower value 0.966 | locus YGR078C, strain PAC10, stronger effect = lower value 1 | locus YGR135W, strain pre9, stronger effect = lower value 1.01 | locus YGR252W, strain gcn5, stronger effect = lower value 0.972 | locus YHR013C, strain ard1, stronger effect = lower value 0.948 | locus YHR027C, strain rpn1, stronger effect = lower value 0.999 | locus YHR030C, strain SLT2, stronger effect = lower value 0.999 and 0.933 | locus YHR079C, strain IRE1 (second series), stronger effect = lower value 1.03 | locus YHR079C, strain IRE1, stronger effect = lower value 0.925 | locus YHR094C, strain hxt1, stronger effect = lower value 1.04 | locus YHR129C, strain ARP1, stronger effect = lower value 1.01 | locus YHR142W, strain chs7, stronger effect = lower value 0.928 | locus YHR200W, strain rpn10, stronger effect = lower value 1.03 | locus YIL066C, strain RNR3, stronger effect = lower value 1.01 | locus YIL073C, strain SPO22, stronger effect = lower value 1.09 | locus YIL125W, strain kgd1, stronger effect = lower value 1.01 | locus YIR030C, strain dcg1, stronger effect = lower value 1.02 | locus YJL092W, strain hpr5, stronger effect = lower value 0.975 | locus YJL095W, strain BCK1 (second series), stronger effect = lower value 0.975 | locus YJL095W, strain BCK1, stronger effect = lower value 1 | locus YJL115W, strain asf1, stronger effect = lower value 0.971 | locus YJL129C, strain trk1, stronger effect = lower value 0.938 | locus YJL134W, strain LCB3, stronger effect = lower value 0.999 | locus YJL154C, strain vps35, stronger effect = lower value 0.964 | locus YJL164C, strain tpk1, stronger effect = lower value 0.974 | locus YJL166W, strain qcr8, stronger effect = lower value 0.98 | locus YJL168C, strain set2, stronger effect = lower value 1.02 | locus YJL187C, strain SWE1 (second series), stronger effect = lower value 1.01 | locus YJL187C, strain SWE1, stronger effect = lower value 0.977 | locus YJR043C, strain POL32, stronger effect = lower value 0.989

Source: PubChem BioAssay AID1159580 (chemical genetic matrix, 2015)
